# Screening data: PubChem, National Center for Advancing Translational Sciences (NCATS)
# Pf growth 96h: Primary qHTS for delayed death inhibitors of the malarial parasite plastid, 96 hour incubation. P. falciparum luciferase reporter growth, 96 h. 320,000 compounds, 6.9% hits. Potency, µM (highest dose often 28.7 µM), for inactives: at the highest dose activity change, negative = inhibition, usual class: inhibitors; note: % is set by controls: 0 for no effect and ±100 for the full control effect
#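 Plates of compound plus infected erythrocytes (2% hematocrit, 0.05% parasitemia final) incubate 96 hours, 37 C, 5% CO2. Detection reagent added; reduced luminescence from the parasites' luciferase reporter flags inhibition.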
# HCV inh: qHTS Assay for Inhibitors of Hepatitis C Virus (HCV). 340,000 compounds, 3.4% hits. AID 651820, 2012. Potency, µM (highest dose often 41.8 µM), for the others: top-dose activity change, negative = inhibition, most hits filed as inhibitors. Huh7.5.1 HCVcc-Cre infection, luciferase reporter, 44 h; note: % is set by controls: 0 for no effect and ±100 for the full control effect
#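 Cells (1,000/well) were plated 4 h before compound, then infected with HCVcc-Cre virus (~0.5 moi). After 44 h further culture, infection was read as luciferase luminescence following a 15 min substrate incubation at room temperature.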
# VACV Venus inh: qHTS for Stage-Specific Inhibitors of Vaccinia Orthopoxvirus: Venus Reporter Primary qHTS; AID 720580, 2013; 330,000 compounds, 0.46% hits; Vaccinia virus Venus reporter expression, fluorescence; Potency, µM (doses to about 36.5 µM), for inactives: top-dose activity change, negative = inhibition, most hits filed as inhibitors; calls by dose curve; tested in A549 cells; note: % is set by controls: 0 for no effect and ±100 for the full control effect; nearly all actives have a fitted effect of over 30% in size
# Pf growth 48h: Primary qHTS for delayed death inhibitors of the malarial parasite plastid, 48 hour incubation; P. falciparum luciferase growth in erythrocytes, 48 h; Potency, µM (highest dose often 28.7 µM), for inactives: at the top dose activity change, negative = inhibition, actives largely listed as inhibitors; 310,000 compounds, 5.9% hits; note: % is set by controls: 0 for no effect and ±100 for the full control effect
#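 Here the parasites carry a stable luciferase gene and grow inside erythrocytes in Albumax-based RPMI medium with compound for one erythrocytic cycle. Activity is scored as loss of luminescent signal.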
# VACV mCherry inh: qHTS for Stage-Specific Inhibitors of Vaccinia Orthopoxvirus: mCherry Reporter Primary qHTS; Vaccinia virus mCherry reporter infection, fluorescence; 310,000 compounds, 0.63% hits; Potency, µM (titrated, usually from 36.5 µM), for the others: at the top dose activity change, negative = inhibition, usual class: inhibitors; calls by dose curve; tested in A549 cells; note: % is set by controls: 0 for no effect and ±100 for the full control effect; nearly all actives have a fitted effect of over 35% in size
# NS1 inh: qHTS Assay for Inhibitors of Influenza NS1 Protein Function | 270,000 compounds, 0.4% hits | AID 2326, 2010 | Potency, µM (titrated, usually from 46.1 µM), for inactives: top-dose activity, positive = more growth; calls by dose curve; note: actives are rising curves; nearly all actives have a fitted effect of over 50% in size
#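 Read-out: OD600 growth recovery of NS1-expressing budding yeast. Cells grown overnight at 30C in -URA glucose medium, washed, resuspended and diluted 1:100 in 2% galactose assay medium, pH 6.0. Same strain lacking NS1 served as positive control.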
# * marks the source's active call; other numbers are inactive results; i = inactive; u = inconclusive; x = no result given; ! = a repeat was not active; [ ] = remark or other dose. Rows were chosen to be rich in hits. Some 11% of all compounds tested hit in one or more screens of this group. Unless noted, calls come from the whole dose curve; as a rule, active = well fitted inhibition curve with a large enough effect; inconclusive = small, poorly fitted or top-dose-only effect, or another doubt; inactive = no such curve, though single readings can be large or run the other way. Potency is the fitted concentration of half-maximal effect.
SMILES,Pf growth 96h,HCV inh,VACV Venus inh,Pf growth 48h,VACV mCherry inh,NS1 inh
CCOc1ccc(OCCCCN(C)C)cc1,-1%,-1%,-6%,22%,x,-12%
Cc1ccc(CN2CCN(Cc3cccn3-c3ccc(Cl)cn3)CC2CCO)o1 (stereo not drawn),12µM*,18%,1%,u,i,-3%
Cc1ccc(C(=O)NNC(=O)c2ccc(Br)s2)cc1S(=O)(=O)N1CCOCC1,-22%,0%,x,-21%,x,x
COc1ccc(OC)c(/C=N/NC(=O)CSc2cc(C)nc3c(OC)cccc23)c1,8.3µM*,8%,-28%,-10%,-13%,0%
CC(=O)c1c(C)nc(-c2ccc(Cl)cc2)nc1N=CN(C)C,u,1%,-13%,143%,-15%,-12%
Nc1nc(N)nc(-c2cc(F)ccc2O)n1,u,-19%,10µM*,u,u,x
O=C(NCc1ccco1)c1ccc(N2CCCCC2)c([N+](=O)[O-])c1,6.6µM*,u,-13%,8.3µM*,i,-11%
Cc1ccc(C(=O)N2CCN(c3ccc(NC(=S)NC(=O)c4cccs4)cc3)CC2)cc1,-15%,2.2µM*,-28%,u,u,18%
Cn1c(=O)[nH]c(=O)c2c1nc(N1CCCCCC1)n2CCCSc1nnnn1-c1ccccc1,2.3µM*,-11%,x,u,x,-9%
C[C@@H]1C=C(C(=O)N2CCN(Cc3ccc4c(c3)OCO4)CC2)O[C@H](OCCCCO)C1,29%,-13%[8.37 µM],3%,4%,-10%,2%
O=C(c1ccccc1C(=O)N1CCN(c2ccccc2F)CC1)N1CCN(c2ccccc2F)CC1,x,-16%,-18%,u,x,-19%
COc1ccc(OC)c(NC(=O)Cc2ccc(NC3=NC4CS(=O)(=O)CC4S3)cc2)c1 (stereo not drawn),12µM*,-2%,-4%,0%,8%,9%
CO/N=C/Cc1c([N+](=O)[O-])c(C)nn1C,-1%,12%,-4%,5%,-8%,8%
COc1ccc(/C(N)=N/OC(=O)c2ccc(C)c([N+](=O)[O-])c2)cc1,18%,3%,-8%,x,x,-2%
COc1ccccc1OCC(=O)N1CCN(C(=O)c2ccco2)CC1,u,24%,-9%,15%,-14%,-1%
O=C(Nc1ccc(S(=O)(=O)N2CCCC2)cc1)c1cccc(OC(F)F)c1,u,u,-21%,u,-22%,x
COc1ccc(C(=O)C[n+]2cccc3cc(OC)ccc32)cc1,u,u,-14%,9.3µM*,-21%,-1%
O=C(NC1(C(F)(F)F)C(=O)Nc2c1c(=O)[nH]c(=O)n2Cc1ccccc1)c1ccco1 (stereo not drawn),45%,18%,x,37%,x,16%
Cc1nn(Cc2ccccc2Cl)c(C)c1C(=O)NCc1ccco1,-1%,2%,-20%,-11%,i,-7%
COc1ccccc1C(CNC(=O)c1ccc(NS(=O)(=O)c2ccc(F)c(C)c2)cc1)N1CCCC1 (stereo not drawn),12µM*,-20%,-24%,9.3µM*,-6%,x
C=CCn1c(SCC(=O)Nc2ccc(C(=O)O)cc2)nc2scc(-c3ccccc3)c2c1=O,x,0%,-7%,x,-12%,x
COC(=O)c1ccc(OC(=O)c2ccc(OCc3c(C)noc3C)c(OC)c2)cc1,10µM*,x,x,15%,x,5%
CC(C)CC(N(C)C)C1(c2ccc(Cl)cc2)CCC1 (stereo not drawn),-12%,3.5µM*!,-12%,1%,-2%,x
CC(=O)N1C[C@H]2CON(C)[C@H]2C[C@H]1c1ccc(-c2ccc(C#N)cc2)cc1,x,x,0%,x,-2%,x
O=C(CC12CC3CC(CC(Br)(C3)C1)C2)Nc1nncs1,23%,6%,8%,7%,-8%,2%
CC(O)[C@H]1CNC(=O)C(=O)N1CCCCC1CCCCC1 (stereo partly drawn),11%,11%,-7%,-12%,i,-6%
O=C(NCc1ccccc1)N[C@@H](Cc1ccccc1)C(=O)O,u,4%,x,17%,x,6%
CN(C)/C=N/c1ncc(C(=O)c2ccc(-c3ccccc3)cc2)s1,33%,11µM*,-28%,33%,-25%,x
NC12CC3CC(C1)CC(O)(C3)C2,10µM*,0%,-3%,15%,i,7%
